PubChem BioAssay (EPA / NIEHS)
Active and inactive are the calls of the source. How the source made its calls: active means hit-call score of the fitted dose curve at least 0.9, where 1 is the maximum; inactive means score below 0.9.

Columns and labels:
Conditions in all cases: mRNA level, 48 h; actives raise or lower the signal
[1] = read-out: solute carrier (SLC22A1), SLC22A1 (gene 6580); assay: LTEA_HepaRG_SLC22A1: Life Technologies and Expression Analysis (LTEA) Assay for solute carrier (SLC22A1) using HepaRG (AID 2283524)
Procedure, shortened: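 Differentiated human HepaRG cells in serum-free induction medium, exposed 48 h in duplicate to 8-point half-log series from 100 µM top in 0.5% DMSO. SLC22A1 mRNA by TaqMan qRT-PCR normalized to ACTB, GAPDH, POLR2A; bidirectional fit versus DMSO.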

[2] = read-out: Pyruvate Dehydrogenase Kinase 4 (PDK4), PDK4 (gene 5166); assay: LTEA_HepaRG_PDK4: Life Technologies and Expression Analysis (LTEA) Assay for Pyruvate Dehydrogenase Kinase 4 (PDK4) using HepaRG (AID 2283525)
Procedure, shortened: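 HepaRG cells plated 48 h, then switched to serum-free induction medium and exposed in duplicate for 48 h to 8 half-log concentrations from 100 uM in 0.5% DMSO. PDK4 mRNA measured by qRT-PCR, normalized to ACTB, GAPDH and POLR2A; bidirectional fit versus DMSO.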

[3] = read-out: NAD(P)H dehydrogenase [quinone] 1 (NQO1), NQO1 (gene 1728); assay: LTEA_HepaRG_NQO1: Life Technologies and Expression Analysis (LTEA) Assay for NAD(P)H dehydrogenase [quinone] 1 (NQO1) using HepaRG (AID 2283526)
Procedure, shortened: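 Differentiated human HepaRG cells in serum-free induction medium, dosed in duplicate for 48 h at 8 half-log concentrations up to 100 uM in 0.5% DMSO. NQO1 mRNA by qRT-PCR normalized to ACTB, GAPDH, POLR2A; bidirectional fit versus DMSO baseline.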

[4] = read-out: Nuclear factor erythroid 2-related factor 2 (Homo sapiens) (UniProt Q16236); assay: LTEA_HepaRG_NFE2L2: Life Technologies and Expression Analysis (LTEA) Assay for Nuclear factor erythroid 2-related factor 2 (NFE2L2) Transcription Factor using HepaRG (AID 2283527)
Procedure, shortened: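 Differentiated human HepaRG cells, serum-free induction medium, exposed 48 h in duplicate to eight half-log concentrations up to 100 uM in 0.5% DMSO. NFE2L2 mRNA by Fluidigm TaqMan qRT-PCR, normalised to ACTB, GAPDH, POLR2A; bidirectional change versus DMSO.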

[5] = read-out: succinate dehydrogenase complex iron sulfur subunit B (SDHB), SDHB (gene 6390); assay: LTEA_HepaRG_SDHB: Life Technologies and Expression Analysis (LTEA) Assay for succinate dehydrogenase complex iron sulfur subunit B (SDHB) using HepaRG (AID 2283528)
Procedure, shortened: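 Readout is SDHB transcript level by qRT-PCR, normalised to three housekeeping genes and fitted bidirectionally against 0.5% DMSO vehicle. Human HepaRG cells were treated for 48 h at up to 100 uM.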

[6] = read-out: Signal transducer and activator of transcription 3 (Homo sapiens) (UniProt P40763); assay: LTEA_HepaRG_STAT3: Life Technologies and Expression Analysis (LTEA) Assay for Signal transducer and activator of transcription (STAT3) using HepaRG (AID 2283529)
Procedure, shortened: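 Differentiated HepaRG cells, serum-free induction medium, dosed 48 h in duplicate, 8 half-log concentrations from 100 uM in 0.5% DMSO. STAT3 mRNA by qRT-PCR, normalised to ACTB, GAPDH, POLR2A; bidirectional fit versus DMSO.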

[7] = read-out: solute carrier (SLCO1B1), SLCO1B1 (gene 10599); assay: LTEA_HepaRG_SLCO1B1: Life Technologies and Expression Analysis (LTEA) Assay for solute carrier (SLCO1B1) using HepaRG (AID 2283530)
Procedure, shortened: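 SLCO1B1 transcript levels were quantified by TaqMan qRT-PCR using three housekeeping genes for normalization. This followed 48 h chemical exposure (100 uM top, half-log, 8 points, 0.5% DMSO) of HepaRG liver cells, with gain or loss fitted relative to DMSO.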

[8] = read-out: sulfotransferase 2A1 (SULT2A1), SULT2A1 (gene 6822); assay: LTEA_HepaRG_SULT2A1: Life Technologies and Expression Analysis (LTEA) Assay for sulfotransferase 2A1 (SULT2A1) using HepaRG (AID 2283531)
Procedure, shortened: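 Expression change of SULT2A1, by qRT-PCR with three housekeeping-gene normalization, was scored bidirectionally versus DMSO. Cells: differentiated HepaRG, dosed in duplicate for 48 h across 8 points, highest 100 µM, half-log dilution, 0.5% DMSO.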

[9] = read-out: Transforming Growth Factor (TGFA), TGFA (gene 7039); assay: LTEA_HepaRG_TGFA: Life Technologies and Expression Analysis (LTEA) Assay for Transforming Growth Factor (TGFA) using HepaRG (AID 2283532)
Procedure, shortened: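 Differentiated HepaRG cells exposed 48 hours in serum-free induction medium, 0.5% DMSO vehicle, 8-point half-log series from 100 uM, in duplicate. TGFA mRNA by TaqMan qRT-PCR, normalised to ACTB, GAPDH, POLR2A; bidirectional fit versus DMSO.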

[10] = read-out: Transforming Growth Factor (TGFB1), TGFB1 (gene 7040); assay: LTEA_HepaRG_TGFB1: Life Technologies and Expression Analysis (LTEA) Assay for Transforming Growth Factor (TGFB1) Transporter using HepaRG (AID 2283533)
Procedure, shortened: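 TGFB1 transcript measured by qRT-PCR with normalisation to three housekeeping genes (ACTB, GAPDH, POLR2A); human HepaRG line treated in duplicate for 48 hr with an 8-point series topping at 100 uM, 0.5% DMSO vehicle, bidirectionally fitted.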

Measured: AC50

Nuclear factor erythroid 2-related factor 2 (Homo sapiens), sequence (Q16236 whole entry, looked up): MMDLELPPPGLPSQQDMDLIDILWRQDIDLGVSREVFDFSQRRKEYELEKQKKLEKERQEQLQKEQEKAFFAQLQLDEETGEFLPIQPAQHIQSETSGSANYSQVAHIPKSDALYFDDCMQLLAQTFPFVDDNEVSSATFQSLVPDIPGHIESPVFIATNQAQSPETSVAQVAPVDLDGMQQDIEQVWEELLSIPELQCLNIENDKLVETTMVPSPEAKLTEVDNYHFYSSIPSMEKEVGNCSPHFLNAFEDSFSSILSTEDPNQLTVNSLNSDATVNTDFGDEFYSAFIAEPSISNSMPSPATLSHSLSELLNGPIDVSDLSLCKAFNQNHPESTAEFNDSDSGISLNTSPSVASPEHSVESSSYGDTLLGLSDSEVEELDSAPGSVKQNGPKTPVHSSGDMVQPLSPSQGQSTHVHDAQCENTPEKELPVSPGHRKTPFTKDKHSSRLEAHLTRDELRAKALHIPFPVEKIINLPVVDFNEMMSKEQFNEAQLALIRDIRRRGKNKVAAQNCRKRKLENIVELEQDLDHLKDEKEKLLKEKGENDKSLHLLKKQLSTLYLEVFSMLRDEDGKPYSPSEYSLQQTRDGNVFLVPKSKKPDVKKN
Signal transducer and activator of transcription 3 (Homo sapiens), sequence (P40763 whole entry, looked up): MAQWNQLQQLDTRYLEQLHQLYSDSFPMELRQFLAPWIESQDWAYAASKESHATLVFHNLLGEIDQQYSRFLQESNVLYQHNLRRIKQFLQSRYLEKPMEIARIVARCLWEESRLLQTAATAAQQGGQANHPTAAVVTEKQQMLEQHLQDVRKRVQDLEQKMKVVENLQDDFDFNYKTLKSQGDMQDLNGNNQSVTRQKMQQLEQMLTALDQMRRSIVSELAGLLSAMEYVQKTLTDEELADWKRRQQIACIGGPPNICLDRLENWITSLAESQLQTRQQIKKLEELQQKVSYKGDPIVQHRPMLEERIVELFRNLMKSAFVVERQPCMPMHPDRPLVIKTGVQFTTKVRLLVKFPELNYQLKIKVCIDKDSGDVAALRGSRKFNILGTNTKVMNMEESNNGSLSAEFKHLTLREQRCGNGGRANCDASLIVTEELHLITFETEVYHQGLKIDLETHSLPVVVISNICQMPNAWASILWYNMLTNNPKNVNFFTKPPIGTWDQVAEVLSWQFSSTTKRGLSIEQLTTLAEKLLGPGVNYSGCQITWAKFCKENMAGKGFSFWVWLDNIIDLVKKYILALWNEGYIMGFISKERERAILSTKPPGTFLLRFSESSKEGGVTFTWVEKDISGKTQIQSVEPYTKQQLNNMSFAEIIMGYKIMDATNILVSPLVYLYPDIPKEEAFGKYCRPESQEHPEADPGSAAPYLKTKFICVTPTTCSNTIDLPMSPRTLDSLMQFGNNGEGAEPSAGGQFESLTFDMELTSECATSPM

Cn1c(=O)c2c(ncn2C)n(C)c1=O
inactive: all assays above

CC(C)CCCCCCCOC(=O)CCCCC(=O)OCCCCCCCC(C)C
inactive: all assays above

CC[C@H]1OC(=O)[C@H](C)[C@@H](O[C@H]2C[C@@](C)(OC)[C@@H](O)[C@H](C)O2)[C@H](C)[C@@H](O[C@@H]2O[C@H](C)C[C@H](N(C)C)[C@H]2O)[C@](C)(O)C[C@@H](C)C(=O)[C@H](C)[C@@H](O)[C@]1(C)O
inactive: all assays above

CCOc1cccc(-n2cc(C(=O)N3CCN(c4cc(C(=O)O)c5ccccc5c4)CC3)nc2-c2ccc(C)cc2)c1
inactive: [4]
active: [1] 29.9 µM | [2] 89.3 µM | [3] 78.4 µM | [5] 82.3 µM | [6] 50 µM | [7] 37.4 µM | [8] 35.7 µM | [9] 88.7 µM | [10] 83.7 µM

CC[C@H]1CC[C@H](NCc2cc3c(cc2OC)[C@H]2C[C@H]2C(=O)N3C)[C@H](c2ccccc2)N1
active: [8] 50 µM
inactive: all other assays above

CCC(C)(C)C(=O)O[C@H]1C[C@@H](C)C=C2C=C[C@H](C)[C@H](CC[C@@H]3C[C@@H](O)CC(=O)O3)[C@H]21
inactive: all assays above

CC(C)CCO
inactive: all assays above

CC(C)=CCCC(C)CCO (stereo not given)
inactive: all assays above

Cn1cnc([N+](=O)[O-])c1Sc1ncnc2nc[nH]c12
active: [1] 16.1 µM | [2] 6.61 µM | [7] 1.62 µM | [10] 12.8 µM
inactive: all other assays above

CCOC(=O)CC(CC(=O)OCC)(OC(C)=O)C(=O)OCC
inactive: all assays above

On1ccccc1=S
inactive: all assays above

CC(C)CCCCCCOC(=O)c1ccc(C(=O)OCCCCCCC(C)C)c(C(=O)OCCCCCCC(C)C)c1
inactive: all assays above

CCCCC(CC)COC(=O)c1ccc(C(=O)OCC(CC)CCCC)cc1 (stereo not given)
inactive: all assays above

CCCCCCCCCCCCc1ccccc1
inactive: all assays above

Fc1ccccc1[C@@H](F)COC1CCC(Nc2ncnc3[nH]ncc23)CC1 (stereo not given in full)
inactive: [5] | [10]
active: [1] 55.8 µM | [2] 11.7 µM | [3] 26.5 µM | [4] 88.8 µM | [6] 8.85 µM | [7] 71.7 µM | [8] 65.7 µM | [9] 50 µM

CCCCC(CC)COC(=O)CCCCCCCCC(=O)OCC(CC)CCCC (stereo not given)
inactive: all assays above

Cc1ccc(C)c(O)c1
inactive: all assays above

O=C(NS(=O)(=O)/C=C/c1ccccc1)c1ccc(F)cc1Cl
active: [2] 26.4 µM
inactive: all other assays above

Cn1c(=O)cc(Oc2ccc(F)cc2F)c2cnc(NCC(C)(C)O)nc21
active: [4] 1.3 µM
inactive: all other assays above

O=c1[nH]c2ccc(S(=O)CCN3CCC(Cc4ccc(F)cc4)CC3)cc2o1 (stereo not given)
active: [1] 67.2 µM | [2] 14.7 µM | [5] 50 µM
inactive: all other assays above

CN(C)c1ccc(Cc2ccc(N(C)C)cc2)cc1
inactive: all assays above

CC(C)(O)c1coc(S(=O)(=O)NC(=O)Nc2c3c(cc4c2CCC4)CCC3)c1
inactive: all assays above

COCCOc1cc2cc(C(=O)NC3CCN(C(C)C)CC3)n(CC(=O)Nc3ccc(Cl)cn3)c2cn1
active: [1] 62.1 µM | [2] 37.4 µM | [7] 56.5 µM
inactive: all other assays above

CCCCCCCCO
inactive: all assays above

O=C1CCCCCN1
inactive: all assays above

CCOCCOCCOCCO
inactive: all assays above

CC(=O)OC[C@H]1O[C@@](COC(C)=O)(O[C@H]2O[C@H](COC(C)=O)[C@@H](OC(C)=O)[C@H](OC(C)=O)[C@H]2OC(C)=O)[C@@H](OC(C)=O)[C@@H]1OC(C)=O
inactive: all assays above

CC1=CC(=O)CC(C)(C)C1
inactive: all assays above

COC(=O)c1ccccc1O
inactive: all assays above

CCCCCCCCCCCCCCCO
not listed: [7]
inactive: all other assays above

CCn1nc(Cc2ccccc2)cc1C1CCN(C[C@H]2C[C@H](N(C)[C@@H](C(=O)O)C(C)C)C[C@@H]2c2cccc(F)c2)CC1
active: [1] 12.4 µM | [10] 73.3 µM
inactive: all other assays above

CCNc1ccccc1
inactive: all assays above

C1N2CN3CN1CN(C2)C3
inactive: all assays above

Cc1ccc(S(=O)(=O)O)cc1C
inactive: all assays above

CCCCCCc1ccc(O)cc1O
active: [2] 66.4 µM
inactive: all other assays above

CNCc1ccc(NC(=O)c2c[nH]c3c2C(=O)CCC3)cc1
inactive: all assays above

NC(=O)NO
inactive: all assays above

CC(O)CN(CCN(CC(C)O)CC(C)O)CC(C)O (stereo not given)
active: [4] 12.6 µM
inactive: all other assays above

CCCN(C1CCN(C(=O)C2CCNCC2)CC1)[C@@H]1CCc2ccc(OC)cc2C1
active: [1] 83 µM | [6] 0.256 µM | [7] 79.4 µM | [8] 83.5 µM
inactive: all other assays above

O=C(O)c1cccc(N(Cc2cccnc2)c2ccc(OC(F)F)c(OC(F)F)c2)c1
active: [2] 50 µM
not listed: [6]
inactive: all other assays above

CC(C)=CCC/C(C)=C\CO
not listed: [3]
inactive: all other assays above

Clc1nc(Cl)c(Cl)c(Cl)c1Cl
inactive: all assays above

CCCC(=O)OCC
inactive: all assays above

C[C@](N)(Cc1ccc(O)c(O)c1)C(=O)O
inactive: all assays above

COCCOCCOCCOC
inactive: all assays above

Nc1cccc(N)c1
inactive: all assays above

Cc1c(-c2cccnc2)c2ccccc2n1CCCCC(=O)O
active: [2] 27.6 µM
not listed: [1]
inactive: all other assays above

CC(C)=CCCC(C)=CC=O
inactive: all assays above

Nc1nc2ncc(CNc3ccc(C(=O)N[C@@H](CCC(=O)O)C(=O)O)cc3)nc2c(=O)[nH]1
inactive: all assays above

CN(C)c1ccc(N=NS(=O)(=O)O)cc1
active: [1] 20.5 µM | [6] 0.717 µM
inactive: all other assays above

COc1ccc(-n2nc(C(F)F)cc2-c2ccc(S(C)=O)cc2)cc1 (stereo not given)
inactive: all assays above

O=C(O)c1cc(N=Nc2ccc(S(=O)(=O)Nc3ccccn3)cc2)ccc1O
not listed: [9]
inactive: all other assays above

CC(=O)c1ccc2c(c1)[C@H](NC(=O)c1ccc(F)cc1)[C@@H](O)C(C)(C)O2
inactive: all assays above

C=CC(=C)CCC=C(C)C
inactive: all assays above

O=C1OC(=O)C2C3C=CC(C3)C12 (stereo not given)
inactive: all assays above

O=C(O)CC(O)C(=O)O (stereo not given)
inactive: all assays above

COC(=O)CC(=O)OC
inactive: all assays above

O=C(CCCCCCCCc1cccnc1)N1CCC(C=C(c2ccccc2)c2ccccc2)CC1
active: [1] 24.4 µM | [2] 89.4 µM | [3] 80 µM | [4] 24.9 µM | [7] 50 µM | [8] 30.6 µM | [9] 27 µM
inactive: [5] | [6] | [10]

COc1ccc2sc(C(=O)Nc3nnn[nH]3)c(OC(C)C)c2c1
inactive: [3] | [5] | [6] | [10]
active: [1] 97.4 µM | [2] 32.5 µM | [4] 27.6 µM | [7] 81.7 µM | [8] 78.4 µM | [9] 34 µM
